SMILES strings stand for the structures. In all, about 16,000 compounds went through this assay and about 5,800 (36%) were called active. Roughly 23% stayed inconclusive and do not appear here. The call rests on the fitted dose curve; in most records, active means well fitted curve in the direction sought with a large enough effect; inconclusive means small, poorly fitted or top-dose-only effect, or effect the other way; inactive means no such curve, though single readings can be large or run the other way. The list shows a part of the results.
On the % scale 0 is the no-effect control and ±100 the full control effect.

Cytochrome P450 2C19 (Homo sapiens), sequence (P33261 whole entry, looked up): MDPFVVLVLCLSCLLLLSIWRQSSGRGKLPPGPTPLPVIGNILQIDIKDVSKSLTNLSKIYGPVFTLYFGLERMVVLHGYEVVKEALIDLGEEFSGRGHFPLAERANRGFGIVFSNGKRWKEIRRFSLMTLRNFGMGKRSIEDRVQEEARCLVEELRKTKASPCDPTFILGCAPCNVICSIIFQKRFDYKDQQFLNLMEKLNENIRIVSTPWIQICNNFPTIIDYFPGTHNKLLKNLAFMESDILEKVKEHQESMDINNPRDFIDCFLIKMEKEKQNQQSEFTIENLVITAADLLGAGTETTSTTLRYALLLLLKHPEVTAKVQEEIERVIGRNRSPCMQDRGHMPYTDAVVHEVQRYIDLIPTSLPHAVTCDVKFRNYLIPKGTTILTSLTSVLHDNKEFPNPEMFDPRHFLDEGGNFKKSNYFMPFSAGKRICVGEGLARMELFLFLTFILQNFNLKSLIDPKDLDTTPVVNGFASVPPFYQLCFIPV

The test addresses Cytochrome P450 2C19 (Homo sapiens) (UniProt P33261). Description: Cytochrome panel assay with activity outcomes. The following applies: recombinant CYP, pro-luciferin dealkylation, luminescence, p450-cyp2c19; series mostly up to 57.1 µM.
With `CCC1(C)Nc2ccccc2C(=O)N1O` (stereo not drawn), the AC50 (in general, the concentration at which the activity in the assay is half-maximal) was “inactive”.

In the case of `COC(=O)c1ccc(CSc2nc3cc(Cl)ccc3s2)o1`, the AC50 was 3.16 µM (active).

As to `CCCCN1C(=O)NC(NC(=O)c2ccco2)(C(F)(F)F)C1=O` (stereo not drawn), the AC50 was 8.91 µM (active).

Regarding `CC(=O)N1CCC2(CC1)CCN(c1cccc(-c3ccccc3)c1)CC2`, the AC50 entry is “inactive”.

Regarding `COc1ccc(NC(=O)N2CCCC3(CCN(C(=O)c4cccn4C)CC3)C2)cc1`, the AC50 entry was “inactive”.

For the compound `Cc1oc(C(C)(C)C)cc1C(=O)Nc1cccc(/C=C/C(=O)O)c1`, the AC50 result is “inactive”.

Regarding `COCCCNC(=O)C1C2C=CC3(CN(Cc4ccc(C)cc4)C(=O)C13)O2` (stereo not drawn), the AC50 entry is “inactive”.

For `O=C(NCC(c1cccs1)N1CCOCC1)c1ccco1` (stereo not drawn), the AC50 is 8.91 µM (active).

`C[C@@H](CN1c2ccccc2Sc2ccccc21)N(C)C`: the AC50 entry is “inactive”.

As to `Cc1ccc(-n2c3c(c(=O)[nH]c2=O)C(NS(=O)(=O)c2ccc(C)cc2)(C(F)(F)F)C(=O)N3)cc1` (stereo not drawn), the AC50 result was “inactive”.

For the compound `CCOC(=O)c1c(NC(=O)CSc2nnnn2C)sc(C)c1C`, the AC50 is 10 µM (active).

`COC(=O)c1cccc(NC(=O)Nc2ccc(Cl)c(Cl)c2)c1`: the AC50 is 3.98 µM (active).

As to `O=C(O)CSCCc1ccccc1`, the activity, negative = inhibition was 6.64% [at 11.4 µM] (inactive).

Turning to `O=C(CCNS(=O)(=O)c1ccc2c(c1)CCC(=O)N2)NCc1ccc2c(c1)OCO2`, the AC50 result is “inactive”.

Take `CCOC(=O)N1CCN(c2nc(-c3cccs3)cc(C(F)(F)F)n2)CC1`: the AC50 was 3.98 µM (active).

For the compound `C[C@H](CO)NC(=O)[C@H](C)[C@H]1C[C@]1(C)[C@H](NC(=O)OCc1ccccc1)c1ccccc1`, the AC50 is 0.631 µM (active).

For the compound `Nc1[nH]n2c(=O)c3c(nc2c1N=Nc1ccccc1)CCCC3`, the AC50 entry was “inactive”.

Turning to `COc1ccccc1/C=N/NC(=Nc1ccc(C)cc1)c1nc2ccccc2s1`, the AC50 result was “inactive”.

In the case of `O=C(c1ccc2c(=O)n(Cc3ccco3)c(=S)[nH]c2c1)N1CCN(c2ccccc2)CC1`, the AC50 is 2.24 µM (active).

In the case of `CCOC(=O)C1=C2SCC(=O)N2C(N)=C(C#N)C1`, the AC50 is 14.1 µM (active).

`CN1C(=C2C(=O)OC(C)(C)OC2=O)Sc2ccccc21`: the AC50 is 1 µM (active).

Consider `CC(=O)Nc1ccc(S(=O)(=O)NCCc2ccc(F)cc2)cc1`, for which the AC50 was 5.01 µM (active).

As to `CCCCOC(OCCCC)[C@H](O)CSc1ccc2ccccc2c1`, the AC50 was 3.16 µM (active).

Consider `COc1ccccc1CCn1c(=O)c(-c2ccccc2)nc2cncnc21`, for which the AC50 is 0.631 µM (active).

With `CCCCNc1c(C(=O)OCC)c(C)nc2c1cnn2CC`, the AC50 entry is “inactive”.

On to `O=C(c1cccc(F)c1)N1CCC2(CC1)CN(Cc1ccccc1)C2`, for which the AC50 result was “inactive”.

Turning to `Clc1ccccc1C(Nc1cnccn1)Nc1cnccn1`, the activity, negative = inhibition is 12% [at 11.4 µM] (inactive).

Consider `Cc1cccc(N2CC(O)=C(c3nc4ccccc4n3C)C2=N)c1`, for which the AC50 entry was “inactive”.

As for `CCSc1nnc(NC(=O)COc2ccc3ccccc3c2)s1`, the AC50 was 0.282 µM (active).

Consider `CCn1c(COc2ccc(C)cc2)nnc1SCc1ccc(C#N)cc1`, for which the AC50 was 15.8 µM (active).

Turning to `COc1c(NC(C)=O)c2ccccc2c2ccccc12`, the activity, negative = inhibition is 4.06% [at 11.4 µM] (inactive).

For `N[C@@H](Cc1ncccn1)C(=O)O`, the activity, negative = inhibition was 1.66% [at 11.4 µM] (inactive).

Consider `CN(C)c1ccc(-c2cc(NCc3ccccc3)ncn2)cc1`, for which the AC50 result was “inactive”.

On to `C[C@@H](C(=O)NCCF)[C@H]1C[C@]1(C)[C@H](NC(=O)OCc1ccccc1)c1ccccc1`, for which the AC50 is 1.26 µM (active).

For the compound `COc1ccccc1-c1nccc(NCc2cccc(C)c2)n1`, the AC50 is 10 µM (active).

For the compound `COc1cccc(/C(O)=C2/C(=O)C(=O)N(c3ccccn3)C2c2ccc(OC)c(OC)c2)c1` (stereo not drawn), the AC50 entry is “inactive”.

On to `O=C(/C=C/Nc1ccccc1)c1ccc(Oc2ncccn2)cc1`, for which the AC50 is 15.8 µM (active).

As for `CN(C)C(=O)c1ccc(-c2cncnc2NCc2ccccc2)cc1`, the AC50 entry was “inactive”.

As for `Cc1ccc(S(=O)(=O)N[C@H](C(=O)Oc2ccc3c(C(F)(F)F)cc(=O)oc3c2)c2ccccc2)cc1`, the concentration at half-maximal activity (AC50) is 20 µM (active).

On to `COc1ccc(/C=N/NC(=O)CCCOc2ccc(Cl)cc2Cl)cc1[N+](=O)[O-]`, for which the half-maximal activity concentration (AC50) was 1 µM (active).

Consider `COCCn1c(=O)c(-c2ccccc2)nc2cnc(Oc3ccccc3)nc21`, for which the AC50 result was “inactive”.

Take `Cc1ccc(/C=N/NC(=O)CSc2nc3nc(C)cc(C)n3n2)cc1`: the AC50 result is “inactive”.

Take `CN(C)c1ccnc(-c2cccc(NS(C)(=O)=O)c2)n1`: the AC50 entry is “inactive”.

Consider `CCN1C(=O)/C(=C/C=C2/SCCN2C)SC1=S`, for which the AC50 was 14.1 µM (active).

Turning to `C[C@@H](/C=C\c1cccc(Oc2ccc(F)cc2)c1)N(O)C(N)=O`, the AC50 is 3.98 µM (active).

Turning to `CC(C)C[C@H](NC(=O)[C@@H](O)[C@H](N)Cc1ccccc1)C(=O)O`, the AC50 entry was “inactive”.

Take `Cc1cnc(CNc2nc(-c3ccccc3C)nc3ccccc23)cn1`: the AC50 entry was “inactive”.

For `c1ccc2c(CC3=NCCN3)cccc2c1`, the AC50 entry was “inactive”.

As for `CCN(CC)CCNC(=O)c1cc(S(C)(=O)=O)ccc1OC`, the AC50 result was “inactive”.

As for `COc1ccccc1CN1CCCC2(CCN(S(C)(=O)=O)CC2)C1`, the AC50 entry is “inactive”.

Take `C/C(=N\NC(N)=S)c1ccc[nH]1`: the activity, negative = inhibition was 20.4% [at 11.4 µM] (inactive).

With `Cn1cccc1C(=O)N1CCC2(CCCN(c3ccc(-c4ccccc4)cc3)C2)CC1`, the AC50 result was “inactive”.

In the case of `COc1ccc(S(=O)(=O)Nc2cccc(Cl)c2)cc1OC`, the AC50 is 0.631 µM (active).

`O=C(c1cc(C(F)(F)F)cc(C(F)(F)F)c1)N1CCC2(CC1)CCN(c1ncccn1)CC2`: the AC50 entry was “inactive”.

As for `O=c1c(-c2ccc(F)cc2)nc2cnc(N3CCOCC3)nc2n1Cc1cccs1`, the AC50 result is “inactive”.

Consider `CCNc1ncc2nc(-c3cn(C)c4ccccc34)c(=O)n(-c3ccccc3)c2n1`, for which the AC50 result was “inactive”.

For `CN(C)c1ncc2nc(-c3ccc(F)cc3)c(=O)n(CCc3ccccc3)c2n1`, the AC50 entry is “inactive”.

On to `CCNc1ncc2nc(-c3ccc(F)cc3)c(=O)n(-c3ccc(OC)cc3)c2n1`, for which the AC50 entry is “inactive”.

As to `COc1ccc([N+](=O)[O-])cc1NC(=O)CC(C)c1ccccc1` (stereo not drawn), the AC50 was 3.55 µM (active).

Regarding `N[C@H](CCC(=O)NCC(=O)O)C(=O)O`, the AC50 entry is “inactive”.

Take `COc1cccc(-c2nccc(NCc3ccccc3OC)n2)c1`: the AC50 was 5.01 µM (active).

Turning to `CCOC(=O)N/N=C1/C[C@@H](O)[C@@H](O)[C@@H]2[C@@H]3C(=O)N([C@@H](C)c4ccccc4)C(=O)[C@H]3CC[C@@H]12`, the activity, negative = inhibition was -0.98% [at 11.4 µM] (inactive).

Regarding `COc1ccc(NC(=O)N2CCC3(CC2)CCN(C(=O)c2cccc(F)c2)CC3)cc1`, the AC50 entry is “inactive”.

Turning to `O=c1oc2cc(Oc3c([N+](=O)[O-])cc(C(F)(F)F)cc3[N+](=O)[O-])ccc2c2c1CCCC2`, the AC50 was 2.82 µM (active).

On to `N#Cc1cc(-c2ccccc2)cnc1Sc1ccc(Cl)cc1`, for which the AC50 is 4.47 µM (active).

Consider `CN(C)CCCNC(=O)c1cc2c3ccccc3n(C)c2s1`, for which the AC50 result is “inactive”.

As to `COc1ccc(-c2cc(C(F)(F)F)nc(NCc3cccnc3)n2)cc1`, the AC50 was 2.82 µM (active).

Take `O=C(O)C1=CCCNC1`: the AC50 result was “inactive”.

Turning to `CN1CCN(c2ccc([N+](=O)[O-])cc2NC(=O)c2ccccc2Cl)CC1`, the AC50 entry was “inactive”.

For the compound `CC(C)=CC(=O)OCC(=O)Nc1ncc(Cl)c(C)c1Cl`, the AC50 was 15.8 µM (active).

For the compound `CC(=O)OC[C@@H]1O[C@@H](O/N=C2/C[C@@H](O)[C@@H](O)[C@@H]3[C@@H]4C(=O)N(C5CCCCC5)C(=O)[C@H]4CC[C@@H]23)[C@H](OC(C)=O)[C@H](OC(C)=O)[C@@H]1OC(C)=O`, the activity, negative = inhibition is 2.25% [at 11.4 µM] (inactive).

For the compound `Clc1ccc(Cn2c(CN3CCCC3)nc3ccccc32)cc1`, the AC50 is 0.2 µM (active).

Consider `COC(=O)c1c(C)oc2ccc(N(C(=O)c3ccncc3)S(=O)(=O)c3ccccc3)cc12`, for which the AC50 was 0.631 µM (active).

Regarding `COC(=O)c1c(NC(=O)CC2Nc3ccccc3NC2=O)sc(C)c1C` (stereo not drawn), the AC50 is 11.2 µM (active).

For the compound `Cn1cc(-c2nc3cnc(N4CCOCC4)nc3n(CCC#N)c2=O)c2ccccc21`, the AC50 entry was “inactive”.

Consider `CCNc1ncc2nc(-c3ccccc3)c(=O)n(Cc3cccs3)c2n1`, for which the AC50 result was “inactive”.

`COc1cccc(C2=CC(c3ccccc3)n3nnnc3N2)c1` (stereo not drawn): the AC50 was 0.158 µM (active).

`Cc1cc(C)c(C)c(S(=O)(=O)ON2C(=O)c3ccccc3C2=O)c1C`: the AC50 was 3.16 µM (active).

On to `O=C(CCCCCn1c(=O)[nH]c2ccsc2c1=O)NCc1ccc2c(c1)OCO2`, for which the AC50 is 10 µM (active).

Consider `Cc1nc(NC(=O)c2ccccc2)sc1-c1csc(Nc2cccc(F)c2)n1`, for which the AC50 was 0.562 µM (active).

For `Cn1sc(NC(=O)c2ccccc2)nc1=O`, the AC50 entry was “inactive”.

Regarding `Cc1nn(Cc2c(Cl)cccc2Cl)c(C)c1NC(=O)c1cnn2c(C(F)F)cc(-c3ccccc3)nc12`, the AC50 was 7.08 µM (active).

For `C#CCOC(=O)Nc1ccc(=O)n(Cc2c(Cl)cccc2Cl)c1`, the AC50 is 1.58 µM (active).

On to `COC(=O)[C@@]1(Cc2ccc(F)cc2)[C@H]2c3cc(C(=O)N4CCCC4)n(Cc4ccc(C)o4)c3C[C@H]2CN1C(=O)c1ccccc1`, for which the AC50 is 5.01 µM (active).

As to `COc1ccc(-c2nc3cnc(OC)nc3n(Cc3cccc(OC)c3)c2=O)cc1`, the AC50 result was “inactive”.

Turning to `O=C(CSc1n[nH]c(-c2ccccc2O)n1)N1CCCc2ccccc21`, the AC50 is 2.51 µM (active).

Regarding `Cc1[nH]n(C(C)(C)C)c(=O)c1Sc1ccc(Cl)cc1`, the AC50 was 3.98 µM (active).

Take `CC(N)=NCCCC[C@H](N)C(=O)O`: the AC50 entry is “inactive”.

Take `CCCCOc1ccc(/C=C/C(=O)NCCc2nc3ccccc3[nH]2)cc1`: the AC50 was 3.98 µM (active).

For the compound `Cn1c(SCc2nnc(-c3ccc(F)cc3)o2)nnc1C1COc2ccccc2O1` (stereo not drawn), the AC50 is 17.8 µM (active).

As to `COc1ccc(Oc2ncc3nc(-c4ccc(Cl)cc4)c(=O)n(C)c3n2)cc1`, the AC50 entry is “inactive”.

Turning to `CC[C@H]1CC[C@H]2[C@@H]3CC=C4C[C@H](OC(C)=O)[C@@H](N)C[C@@]4(C)[C@H]3CC[C@@]12C`, the activity, negative = inhibition is 22.6% [at 11.4 µM] (inactive).

For `Cn1cccc1C(=O)N1CCC2(CC1)CN(c1ccncc1)C2`, the AC50 was 1.26 µM (active).

With `Cn1cnnc1SCC(=O)n1c2ccccc2c2ccccc21`, the AC50 was 8.91 µM (active).

As for `CC(C)C(NC(=O)C12CC3CC(CC(C3)C1)C2)C(=O)NC1=NCCS1` (stereo not drawn), the AC50 was 10 µM (active).

As to `COc1cc(/C=C(\C#N)C(N)=O)cc(CSc2nc3ccccc3s2)c1O`, the AC50 was 3.16 µM (active).

With `Cc1ccccc1NC(=O)c1cccc2nc3ccccc3nc12`, the AC50 was 3.55 µM (active).

In the case of `O=C(c1csnn1)N1CCC2(CCN(Cc3nccs3)CC2)CC1`, the AC50 entry is “inactive”.

As to `COc1ccc(-c2nnn(CC(=O)N(CC(=O)NCCC(C)C)Cc3cccs3)n2)cc1OC`, the AC50 was 1.12 µM (active).

On to `COc1ccc2c(=O)c(-c3ccccc3C)c(C)oc2c1`, for which the AC50 is 20 µM (active).

For `COC(=O)C1CCN(c2cc(=O)n(C3CCCCC3)c(=O)[nH]2)CC1`, the AC50 was 3.98 µM (active).

Turning to `N#CC(CC(=O)O)=C(c1ccccc1)c1ccccc1`, the activity, negative = inhibition is 5.19% [at 11.4 µM] (inactive).

Consider `COc1cccc(N2CCN(C(=O)Nc3ccc4c(c3)NC(=O)CO4)CC2)c1`, for which the AC50 result is “inactive”.

Turning to `Cc1onc(-c2c(Cl)cccc2Cl)c1C(=O)Nc1ccc2c(c1)OCO2`, the AC50 was 1.12 µM (active).

In the case of `Cc1[nH]c(N)nc(=S)c1CCC(=O)O`, the activity, negative = inhibition is 3.33% [at 11.4 µM] (inactive).

Take `[O-][N+]1(CC[N+]2([O-])CCCCC2)CCCCC1`: the activity, negative = inhibition is 25.1% [at 11.4 µM] (inactive).

For `CCS(=O)(=O)N1CCC[C@H]2CN3CCc4cc(OC)ccc4[C@@H]3C[C@@H]21`, the AC50 result was “inactive”.

As to `CO[C@@H]1/C=C\CC(=O)N[C@@H](C)C(=O)OC[C@@H](OC)[C@H](C)CCCC(=O)OC[C@H]1C`, the activity, negative = inhibition is -3.19% [at 11.4 µM] (inactive).

For the origin of these results see PubChem BioAssay AID1851 (National Center for Advancing Translational Sciences (NCATS), 2009).
